Compound activity as filed in PubChem.
Only some compounds are listed: those with a hit (about 6.6% of all), similar ones and a draw of the others.
HepG2 viability: counter-screen for TGF-b inhibitors: cytotoxicity in HepG2 cells | HepG2 CAGA-GFP viability, ATP luminescence, 18 h | Potency, µM (top dose mostly 46.1 µM), for the others: top-dose activity change, negative = cytotoxicity, usual class: cytotoxic | 410,000 tested, 0.76% active | AID 588856
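HepG2 CAGA-GFP cells (1000/well, DMEM with 1% FBS) received compound, then TGF-beta at 500 pg/mL final, and were incubated 18 hours at 37 degrees C. Viability was read by CellTiter-Glo luminescence. Media-only wells were set as complete cell-killing and DMSO as no toxicity.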
TGFb inhibitor: inhibitors of TGF-b signaling | HepG2 CAGA-GFP TGF-b/SMAD3 reporter, GFP fluorescence, 18 h; TGF-beta stimulated, 500 pg/mL final | Potency, µM (series often up to 46.1 µM), for the others: at the top dose activity, negative = inhibition, most hits filed as inhibitors | 410,000 tested, 1.2% active; note: % is set by controls: 0 for no effect and ±100 for the full control effect; nearly all actives have a fitted effect of over 65% in size
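Smad-responsive CAGA-GFP expression was quantified in HEPG2 cells exposed to compounds and 500 pg/mL final TGF-beta for 18 h at 37 degrees C; unstimulated wells defined full inhibition.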
KB-3-1 tox: kills parental KB-3-1 adenocarcinoma cells. KB-3-1 viability, CellTiter-Glo ATP luminescence, 72 h. Potency, µM (doses to about 46.1 µM), usual class: cytotoxic. 400,000 tested, 1.4% active. AID 1347075; note: % is set by controls: 0 for no effect and ±100 for the full control effect; nearly all actives have a fitted effect of over 60% in size
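Cytotoxicity measured as CellTiter-Glo luminescence after 72 h at 37 C. Compound titrations were pinned onto drug-naive KB-3-1 parental adenocarcinoma cells grown in DMEM with 10% FBS, and normalized data fitted to concentration-response curves.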
HT1080NT lethal: kills 2HG-producing HT-1080-NT fibrosarcoma cells; HT-1080-NT fibrosarcoma viability, CellTiter-Glo ATP luminescence, 48 h; Potency, µM (series often up to 46.1 µM), without a hit: at the top dose activity, negative = less viability, usual class: cytotoxic; 360,000 tested, 1.6% active; AID 686970;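 note: NT is the 2HG producing partner of a matched IDH1 knockdown line; 0% = DMSO-treated cells and -100% = media-only wells without cells; nearly all actives have a fitted effect of over 55% in size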
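Compounds were tested in concentration-response format on HT-1080-NT cells for 48 hours at 37 degrees C. Cell viability came from CellTiter-Glo luminescence; curves were classified by r2, response magnitude and activity.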
KB-V1 cytotox: KB-V1 MDR subline cytotoxicity; KB-V1 MDR cells viability, CellTiter-Glo, 72 h; 400,000 tested, 3.4% active; Potency, µM (highest dose often 46.1 µM), actives largely listed as cytotoxic; note: % is set by controls: 0 for no effect and ±100 for the full control effect; nearly all actives have a fitted effect of over 60% in size
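KB-V1, DMEM (no phenol red) + 10% FBS; cpd pin-transferred, titration series; 72 h, 37 degrees C; CellTiter-Glo, luminescence. Data normalized, curve-fit.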
HT1080 IDH1KD tx: kills HT-1080 cells with IDH1 knockdown. Potency, µM (titrated, usually from 46.1 µM), without a hit: top-dose activity, negative = toxicity, actives largely listed as cytotoxic. AID 686971. 360,000 tested, 2% active. HT-1080 IDH1 knockdown viability, ATP luminescence, 48 h;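 note: 0% = DMSO wells and -100% = cell-free medium wells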
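Cytotoxicity counter-line: IDH1KD HT-1080, 48 h, CellTiter-Glo. Curves classed by r2, magnitude and activity.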
* hit, by the source's call; i = inactive; ? = inconclusive; . = not tested or not shown. Calls come from the whole dose curve; as a rule, active = well fitted curve in the direction sought with a large enough effect; inconclusive = small, poorly fitted or top-dose-only effect, or another doubt; inactive = no such curve, though single readings can be large; an effect the other way counts as inactive or inconclusive. Potency is the fitted concentration of half-maximal effect.

SMILES | HepG2 viability | TGFb inhibitor | KB-3-1 tox | HT1080NT lethal | KB-V1 cytotox | HT1080 IDH1KD tx
COc1ccc(-c2nnc(SCc3csc(N)n3)n2C)cc1 | 10% | 7% | i | -4% | i | 11%
CCn1cc(CN2CCCC(CO)(Cc3ccc(F)cc3)C2)c2ccccc21 (centres undefined) | -45% | ? | i | ? | i | 18µM*
Nc1nn(-c2ccccc2)c(N)c1N=Nc1cccc(F)c1 | -4% | ? | 5.8µM* | 16µM* | ? | 5.8µM*
Cc1ccc(-c2cc(-c3coc4ccc(Cl)cc4c3=O)c3c(n2)-c2ccccc2OC3)cc1 | 2% | 4% | i | . | i | .
Cc1ccc(N(CC(=O)NCc2ccc(F)cc2)C(=O)c2ccco2)cc1C | -7% | 2% | i | -12% | ? | -8%
COc1ccc(C(=O)Nc2cccc(-c3cc4ccccc4oc3=O)c2)cc1[N+](=O)[O-] | -26% | ? | i | 16µM* | i | ?
CCOc1ccc(NC(=O)c2ccc3c(c2)CCN3S(=O)(=O)CC)cc1 | -26% | -14% | i | . | i | .
CC(C)C[C@H]1CN([C@@H](CC(C)C)CN2CCC[C@@H]2CN2C(=S)NC[C@@H]2Cc2ccc(O)cc2)C(=S)N1CC1CCCCC1 | -55% | ? | ? | 21µM* | ? | 15µM*
N=c1n(CCCOc2ccccc2Cl)c2ccccc2n1CC(N)=O | -188% | 13µM* | ? | ? | i | ?
CCc1ccc(CNC(=O)c2cnc3sc(N(CC)CC)nn3c2=O)cc1 | -35% | ? | . | . | . | .
c1ccc(Cn2nnnc2C(c2cccs2)N2CCCCCC2)cc1 (centres undefined) | -24% | -11% | i | 0% | 16µM* | -6%
CCCN(Cc1cccs1)C(=O)Nc1ccc(Br)c(C)c1 | -28% | 11µM* | i | . | i | .
CC(=O)Nc1ccc(Oc2cnc3ccccc3n2)cc1 | -1% | -8% | i | 2.3µM* | i | 2.6µM*
O=C(Nc1cccc(C(F)(F)F)c1)C1CCCN(c2ncccn2)C1 (centres undefined) | 0% | -29% | i | -5% | 16µM* | -3%
COCCNc1nc(CSc2ccccc2)nc2sc(C)c(C)c12 | -19% | -19% | i | -9% | 10µM* | -15%
CN(C)c1ccc(CNC(=O)c2ccccc2NC(=O)c2nsc3ccccc23)cc1 | 0% | 0% | i | . | i | .
COc1ccc(N2CCN(C(=O)c3nn(-c4ccc(C)cc4)c(=O)n(C)c3=O)CC2)cc1 | 15% | -17% | i | . | i | .
COc1cccc(CNC(=O)CCc2c(C)nc3c4c(C)cc(C)nc4nn3c2C)c1 | -8% | . | . | . | . | .
O=C(NNc1ccccc1)C(=O)NNc1ccccc1 | -1% | -8% | ? | -18% | ? | 1.2µM*
O=C(NNC(=O)c1ccc2ccccc2c1)c1ccc(Cl)c(Cl)c1 | 4% | -3% | i | 2% | i | 2%
CC(=O)Nc1ccc(/C=C2\C=C(C(O)c3ccc(NC(C)=O)cc3)c3ccccc32)cc1 (centres undefined) | -52% | ? | i | . | i | .
CCOc1ccc(CNC(=O)c2cc(=O)[nH]c3ccc(S(=O)(=O)N4CCCC4)cc23)cc1 | 0% | -9% | . | . | . | .
CCC1CCCCN1C(=O)COC(=O)c1cc(=O)[nH]c2ccccc12 (centres undefined) | -55% | -3% | i | -6% | 18µM* | 1%
CCCc1nn2c(=O)cc(COC(=O)c3ccc(NC(=O)c4cccs4)cc3)nc2s1 | -23% | 11µM* | . | . | . | .
CCOCCCNC(=O)c1cc(=O)n(Cc2cccc(C)c2)c2ccccc12 | 3% | 1% | ? | -5% | 9.2µM* | -18%
SMILES | HepG2 viability | TGFb inhibitor | KB-3-1 tox | HT1080NT lethal | KB-V1 cytotox | HT1080 IDH1KD tx
CCCC[C@@H](CNC)NC[C@H](Cc1ccc(O)cc1)NCCc1ccc(OCC)cc1 | 13µM* | ? | i | ? | ? | -24%
Cc1c(C(=O)Nc2ccc(F)cc2)oc2ccc(S(=O)(=O)N3CCCCCC3)cc12 | -8% | -4% | i | . | i | .
Cc1[nH]c2ccccc2c1/C=C/c1ccc2ccccc2n1 | 10µM* | 0% | i | . | ? | .
COc1ccc(Nc2nc(-c3cccs3)nc3ccccc23)cc1S(=O)(=O)N1CCOCC1 | -37% | ? | ? | 16µM* | ? | ?
CCC(CC)NC(=O)c1cc2c(C)nn(Cc3ccccc3Cl)c2s1 | -7% | -10% | ? | -30% | 15µM* | ?
CC1CN(c2ccc([N+](=O)[O-])c(NCCOc3ccccc3)c2)CC(C)N1 (centres undefined) | -58% | ? | i | 16µM* | ? | 21µM*
CCOc1ccccc1NC(=O)c1nn(-c2ccc(C)cc2)c(=O)n(C)c1=O | -14% | -4% | i | . | i | .
Cc1cc(C)cc(NC(=O)Cn2cc(C(=O)c3ccncc3)c(=O)c3cc(C)c(C)cc32)c1 | -11% | . | . | . | . | .
COc1ccccc1NC(=O)CC1C(=O)NCCN1C(=O)Nc1ccc(Cl)c(Cl)c1 (centres undefined) | -99% | ? | ? | 16µM* | i | ?
CCOC(=O)c1c(C)[nH]c(C)c1S(=O)(=O)NCCN1CCN(c2cc(Cl)ccc2C)CC1 | -115% | 11µM* | 16µM* | ? | ? | ?
Cc1ccc(S(=O)(=O)N2CCCc3cc(NS(=O)(=O)c4ccc(C)c(C)c4)ccc32)cc1 | -5% | ? | ? | . | ? | .
Brc1cccc(-c2nnn3c2nc(NCc2ccc4c(c2)OCO4)c2ccccc23)c1 | -3% | 2% | i | . | i | .
Cc1ccc(S(=O)(=O)N2C[C@H]3n4c(=O)ccc(=O)n4C[C@H](OC(=O)NCC4CCCCC4)[C@@]3(O)C2)cc1 | -119% | ? | ? | 21µM* | i | ?
O=C(Nc1nc2c(s1)CN(Cc1ccccc1)CC2)C1CCC1 | 11µM* | 7% | i | -14% | i | -1%
COc1ccc(C(=O)Nc2ccc3[nH]ccc3c2)cc1OC | 7% | 22% | ? | -12% | i | -17%
Cc1ccc2c(c1)[C@H]1[C@H](CO2)[C@H](c2ccccc2)[C@]2(C)C(=O)Nc3ccc(Cl)cc3C(=O)N12 | 2% | 5% | ? | -17% | ? | ?
